Bioassay records from PubChem.
Rows were chosen to be rich in hits. Some 2.9% of all compounds tested hit in one or more screens of this group.
B2AR arrestin ag: qHTS assay of beta-arrestin-biased ligands of beta2-adrenergic receptor: NCGC Sytravon Library Screen; Beta-2 adrenergic receptor (Homo sapiens), P07550; HTLA Tango cells, beta-arrestin recruitment, luciferase luminescence, 18 h; Potency, µM (titrated, usually from 46.1 µM), actives largely listed as activators; 44,000 tested, under 10 active; AID 1347077, 2019
Target sequence (P07550 whole entry, looked up): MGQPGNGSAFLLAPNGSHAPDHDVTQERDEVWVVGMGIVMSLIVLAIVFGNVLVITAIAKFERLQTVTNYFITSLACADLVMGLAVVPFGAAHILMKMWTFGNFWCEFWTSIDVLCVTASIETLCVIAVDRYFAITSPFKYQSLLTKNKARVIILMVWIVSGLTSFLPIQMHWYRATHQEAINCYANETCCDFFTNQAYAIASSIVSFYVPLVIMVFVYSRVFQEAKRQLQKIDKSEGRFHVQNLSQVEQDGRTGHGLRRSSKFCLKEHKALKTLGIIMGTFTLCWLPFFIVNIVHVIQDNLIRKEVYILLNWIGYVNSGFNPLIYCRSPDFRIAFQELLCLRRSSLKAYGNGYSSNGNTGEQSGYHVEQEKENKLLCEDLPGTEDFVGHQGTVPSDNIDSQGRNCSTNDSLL
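First, Tango cells carrying beta2-AR and beta-arrestin fusions received compound up to 46 microM. After 18 hr at 37 degrees C, luciferase substrate was added for 15 minutes, then luminescence gave %Activity for curve fitting.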
GPR32 ag: qHTS for Agonists of Human Resolvin D1 Receptor DRV1; Probable G-protein coupled receptor 32 (Homo sapiens), O75388; CHO-K1 GPR32 beta-arrestin PathHunter luminescence, 90 min; zero percent set by DMSO-only wells; activation, % at 76.9 µM; 48,000 compounds, 2.5% hits; AID 1346428, 2018;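 active means activation of at least 60% and not above a set upper limit, about 1 call in 100 departs from these limits; inconclusive means activation of 40% to 60%, or above that upper limit; inactive means activation under 40%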
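CHO-K1 cells stably expressing ProLink-tagged GPR32 and Enzyme Activator-tagged beta-arrestin were seeded at 2,500 cells/well overnight, exposed to compounds for 90 min at 37 °C, then read by beta-Gal complementation chemiluminescence after 1 h detection reagent.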
GALC G270D act: A Novel Cell-Based Assay to Identify Small Molecules for B -Galactocerebrosidase | Potency, µM (top dose mostly 57.5 µM), most hits filed as activators | 45,000 compounds, 0.1% hits | 145M-Twi-hGALC-G270D cells (Twitcher mouse brain line with human GALC G270D), HMU-beta-Gal fluorescence, 48 h | AID 1159614, 2016; further: nearly all actives have a fitted effect of over 65% in size
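Fluorogenic HMU-b-Gal hydrolysis (0.1 mM final, pH 5.2 citrate-phosphate with 1 mg/mL sodium taurocholate; carbonate stop buffer) measures mutant GALC activity after compound treatment of live 145M-Twi Twitcher brain cells stably carrying human GALC-G270D, with wild-type GALC line alongside; activation sought.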
TSG101-PTAP inh: qHTS Validation Assay for Inhibitors of HIV-1 Budding by Blocking the Interaction of PTAP/TSG101: Sytravon Library Screen | Tumor susceptibility gene 101 protein (Homo sapiens), Q99816 | AID 1347069, 2019 | 44,000 tested, under 10 active | Potency, µM (titrated, usually from 115 µM), usual class: inhibitors | Fluorescence polarization, FITC-PTAP peptide/Tsg101, 20 min
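Fluorescence polarization binding of Tsg101 binding domain (10 uM final) to FITC-labeled PTAP-motif peptide (50 nM final) in HEPES pH 7.5/NaCl/Tween 20/EDTA/TCEP buffer; 20 min at r.t. Actives by curve class, <25 µM, efficacy <60% inhibition.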
Hits are given with their value; 0 = inactive; ? = inconclusive; - = not tested or not shown; ! = a repeat was not active; [ ] = dose if it differs, or a comment. Unless noted, the call rests on the fitted dose curve; in most records, active means well fitted curve in the direction sought with a large enough effect; inconclusive means small, poorly fitted or top-dose-only effect, or another doubt; inactive means no such curve, though single readings can be large; an effect the other way counts as inactive or inconclusive.

SMILES	B2AR arrestin ag	GPR32 ag	GALC G270D act	TSG101-PTAP inh
CN(C)c1ccc(CNC(=O)C(Cc2ccccc2)NS(=O)(=O)c2ccc3c(c2)oc(=O)n3C)cc1 (centres undefined)	0	94	0	0
COC(c1ccccc1)(c1ccccc1)[C@H](Oc1nc(C)cc(C)n1)C(=O)O	-	0	0	-
Cc1cccc(Oc2ccc3c(c2)Oc2ccccc2NC3=O)c1	0	95	0	0
C=Cc1ccc(Cn2c(C(=O)O)c(CNCc3ccc(F)cc3)c3ccc(C)cc32)cc1	0	91	0	0
N=c1n(CCN2CCCCC2)c2ccccc2n1CC(O)COc1ccc(Cl)cc1Cl (centres undefined)	0	70	0	0
Cc1ccc(N(CC(=O)Nc2ccc(C)c(F)c2)S(=O)(=O)c2c(C)n[nH]c2C)cc1	0	102	0	0
Cc1oc(-c2cccc(Cl)c2)nc1CN1CCCC(C(=O)NCc2ccc(F)cc2)C1 (centres undefined)	0	70.5	0	0
COc1cc2c(cc1OC)CN(C(=O)[C@H](C)N[C@@H](CCc1ccccc1)C(=O)O)[C@H](C(=O)O)C2	-	0	0	-
COc1ccc(S(=O)(=O)NCCc2csc(-c3ccc(F)cc3)n2)cc1F	0	0	0	0
O=c1c2ccccc2nc(-c2ccc(Cl)cc2)n1CCCOc1ccccc1F	0	0	0	0
O=C(Nc1nnc(S(=O)(=O)N2CCCCCC2)s1)c1ccccc1	0	0	0	0
Cc1cccc(NC(=O)Cn2c(=O)oc3cc(S(=O)(=O)NC4CCCC4)ccc32)c1	0	0	0	0
COC(=O)c1ccc(NC(=O)c2cc3cc(C)ccc3n2C)cc1	0	0	0	0
O=C(CSc1cn(CCNC(=O)c2c(F)cccc2F)c2ccccc12)Nc1ccc2c(c1)OCCO2	0	68	0	0
CC(=O)OCC(=O)[C@@]12N=C(C)O[C@@H]1C[C@H]1[C@@H]3CCC4=CC(=O)C=C[C@]4(C)[C@H]3[C@@H](O)C[C@@]12C	-	0	0	-
Cc1nc2c(-c3ccccc3)c(C)nn2c(C)c1CCC(=O)NCc1cccc(Cl)c1	0	61.7	0	0
O=C1Nc2cc(Cl)ccc2Oc2ccccc21	-	0	0	-
CCOc1ccccc1NC(=O)CN1C(=O)C2(SCC(=O)N2c2ccc(C)cc2)c2ccccc21 (centres undefined)	0	0	0	0
Cc1cccc(NC(=O)Cn2c(=O)n(CCc3ccccc3)c(=O)c3ccccc32)c1	0	75	0	0
CCCOc1ccccc1C(=O)N1CCC(c2nc3ccccc3s2)CC1	0	104.2	0	0
COc1ccc(C(=O)NCC(c2cccs2)S(=O)(=O)c2cccs2)cc1 (centres undefined)	0	83	0	0
CCCCc1oc2ccc(NS(C)(=O)=O)cc2c1C(=O)c1ccc(OCCCN(CCCC)CCCC)cc1	-	0	0	-
C[C@H]1O[C@H](O[C@H]2[C@H](O)[C@@H](O)[C@@H](O[C@H]3[C@H](O)[C@@H](O)[C@H](O)O[C@@H]3CO)O[C@@H]2CO)[C@H](O)[C@@H](O)[C@@H]1N[C@H]1C=C(CO)[C@@H](O)[C@H](O)[C@H]1O	-	0	0	-
COC(=O)CN1C(=O)CSc2ccc(S(=O)(=O)Nc3c(C)cc(C)cc3C)cc21	0	0	-	0
C=CCNc1nc(NCC=C)nc(N2CCN(C(c3ccc(F)cc3)c3ccc(F)cc3)CC2)n1	-	0	0	-
SMILES	B2AR arrestin ag	GPR32 ag	GALC G270D act	TSG101-PTAP inh
CC(C)c1ccc(NC(=O)C2(C)Cc3ccccc3C(=O)O2)cc1 (centres undefined)	0	78.6	0	0
CCOC(=O)N1CCC(Nc2ccc(Cl)cc2N)CC1	-	0	0	-
COc1ccccc1N(CC(=O)NCCSCc1cccc(Cl)c1)S(C)(=O)=O	0	88	0	0
O=C(Cn1c(SCC(=O)Nc2ccc(F)cc2)nc2ccccc21)NCc1ccc(F)cc1	0	?	0	0
O=C(CCS(=O)(=O)c1cccs1)Nc1ccc(C(=O)Nc2cccc(Cl)c2)cc1	0	65.3	0	0
CCOc1ccc(C(=O)Nc2ccc(-c3nc4cc(C(C)C)ccc4o3)cc2)cc1Cl	0	84	0	0
CC(C)c1ccc2oc3nc(N)c(C(=O)O)cc3c(=O)c2c1	-	104	0	-
CCOC(=O)C(=O)CCCCCCl	-	0	0	-
O=C(Nc1cc(Cl)cc(Cl)c1)c1ccc(F)c(S(=O)(=O)NC2CCCCC2)c1	0	69	0	0
Nc1nc(Cl)nc2c1ncn2[C@@H]1O[C@H](COP(=O)(O)OP(=O)(O)OP(=O)(O)O)[C@@H](O)[C@H]1O	-	0	-	-
CC(C)[C@@H]1CC[C@@H](C)C[C@@H]1P(=O)(c1ccccc1)c1ccccc1	-	0	-	-
COc1ccccc1NC(=O)c1cc2ccc3cccnc3c2[nH]1	0	93	0	0
COc1ccc(OCC(O)Cn2c(=N)n(CCN3CCCCC3)c3ccccc32)cc1 (centres undefined)	0	0	0	0
CCc1ccc(NCc2cc3cc4c(cc3n(CC(=O)Nc3cccc(OC)c3)c2=O)OCO4)cc1	0	0	28µM	0
CCOc1ccc(-c2cn3c(n2)sc2cc(C(=O)NCCCN(CC)CC)ccc23)cc1	0	0	0	0
COc1ccc(C(=O)NCCn2cc(SCC(=O)Nc3ccc4c(c3)OCCO4)c3ccccc32)cc1OC	0	0	0	0
CCOC(=O)C(Cc1ccccc1)NC(=O)Cn1nnc(-c2ccc(C)cc2)n1 (centres undefined)	?	62	0	0
CSc1ccc(CCNC(=O)Cn2ncc3c(=O)oc4ccccc4c32)cc1	0	67	0	0
CC(CN1c2ccccc2Sc2ccccc21)N(C)C (centres undefined)	-	108!	0	-
O=C(Cc1csc2ccccc12)NCc1ccc(F)cc1	0	0	0	0
N[C@H](C(=O)O)c1ccc(O)cc1	-	0	0	-
O=C(NCCc1nc2ccccc2n1Cc1ccc(Cl)cc1)c1ccccc1	0	81	0	0
CCc1ccc(Sc2cc(C(=O)NC(C)CC)c3ccccc3n2)cc1 (centres undefined)	0	74.7	0	0
O=C(Nc1cccc(C(F)(F)F)c1)C1CCN(c2nnc(-n3cccc3)s2)CC1	0	94	0	0
CCOC(=O)c1cccc(NC(=O)c2cc3cc4ccc(C)cc4nc3s2)c1	0	0	0	0
SMILES	B2AR arrestin ag	GPR32 ag	GALC G270D act	TSG101-PTAP inh
CCC(C(=O)OCc1cc(=O)n2nc(CCOC)sc2n1)c1ccccc1 (centres undefined)	0	0	0	0
COCCCn1c(SCc2ccccc2F)nc2c(sc3ccccc32)c1=O	0	0	31.6µM	0
COc1ccc(Nc2nc(N)nc(CSc3nc4ccccc4s3)n2)cc1	0	?	0	0
Cc1ccc2ccc3cc(C(=O)N4CCN(c5ccccc5F)CC4)nc3c2[nH]1	0	0	0	0
COc1ccc(-c2cc(C(=O)N3CCN(c4ccccc4OC)CC3)c3cc(C(C)C)ccc3n2)cc1	0	0	0	0
Cc1ccc(CNC(=O)c2c[nH]c3ccc(S(=O)(=O)Nc4ccc(C(C)C)cc4)cc3c2=O)cc1	0	0	0	0
